According to PubChem BioAssay (NCI):
About 83,000 compounds went through this panel and 20% of them were active in at least one assay; those are over-represented in the sample as a whole.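 How to read the values: 0–100, growth inhibition (40 = 60% inhibited); 0, no net growth; -100 to 0, cell death (-40 = 40% of starting cells died; -100 = all dead).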 The source made the active and inactive calls. How the source made its calls: active means growth percent below 10; inactive means the rest.

Key:
Experiment in all cases: NCI-60 one-dose screen, 48 h (100 = growth as untreated, 0 = no growth, -100 = all killed)
Conditions in all cases: 10 µM unless noted
NCI-H23 lung = tested on: NCI-H23 lung
NCI-H226 lung = tested on: NCI-H226 lung
NCI-H322M lung = tested on: NCI-H322M lung
HOP-62 NSCLC = tested on: HOP-62 NSCLC
NCI-H460 lung = tested on: NCI-H460 lung
HOP-92 NSCLC = tested on: HOP-92 NSCLC
NCI-H522 lung = tested on: NCI-H522 lung
A549/ATCC NSCLC = tested on: A549/ATCC NSCLC
786-0 renal = tested on: 786-0 renal
COLO 205 colon = tested on: COLO 205 colon

Measured: growth

NCCCNc1nc2ccccc2c2c(=O)c3cc(Cl)ccc3sc12
active: HOP-62 NSCLC -82.9% | NCI-H460 lung -83.8% | HOP-92 NSCLC -7.36% | NCI-H522 lung -83.6% | A549/ATCC NSCLC -18.4% | 786-0 renal 2.76% | COLO 205 colon -83.6%
inactive: NCI-H23 lung 45.7% | NCI-H226 lung 93.1% | NCI-H322M lung 39.5%

Cc1ccc2c(c1)sc1nc(-c3c[nH]c4ccccc34)c(Nc3ccccc3)n12
inactive: NCI-H23 lung 98.4% | NCI-H226 lung 98.6% | NCI-H322M lung 106% | HOP-62 NSCLC 96.1% | NCI-H460 lung 101% | HOP-92 NSCLC 101% | NCI-H522 lung 90.6% | A549/ATCC NSCLC 101% | 786-0 renal 105% | COLO 205 colon 107%

[N-]=[N+]=NCC1OC(n2cnc3c(NC(=O)Nc4ccccc4)ncnc32)C2OC(=O)CC12 (stereo not given)
inactive: NCI-H23 lung 106% | NCI-H226 lung 106% | NCI-H322M lung 99.8% | HOP-62 NSCLC 98.1% | NCI-H460 lung 112% | HOP-92 NSCLC 86.9% | NCI-H522 lung 107% | A549/ATCC NSCLC 95.2% | 786-0 renal 105% | COLO 205 colon 105%

CCOC(=O)/C=C1\S/C(=N\Nc2cc(=O)[nH]c3ccc(Br)cc23)N(c2ccccc2)C1=O
inactive: NCI-H23 lung 88.1% | NCI-H226 lung 84.1% | NCI-H322M lung 90.5% | HOP-62 NSCLC 91.2% | NCI-H460 lung 95.9% | HOP-92 NSCLC 81.5% | NCI-H522 lung 31.4% | A549/ATCC NSCLC 103% | 786-0 renal 86% | COLO 205 colon 46.6%

COC(=O)[C@]1(C)CCC[C@]2(C)[C@H]3C[C@@H]4[C@H]5[C@@H]6CC/C(=N\OCC/C(N)=N/O)[C@H]5[C@@]3(CC[C@H]21)CC4(C(C)C)O6
inactive: NCI-H23 lung 73.4% | NCI-H226 lung 83.7% | NCI-H322M lung 82.2% | HOP-62 NSCLC 80.8% | NCI-H460 lung 67.5% | HOP-92 NSCLC 65% | NCI-H522 lung 54.7% | A549/ATCC NSCLC 71.8% | 786-0 renal 86.2% | COLO 205 colon 72.1%

COCCn1cc(-c2csc(-c3c[nH]c4ccccc34)n2)c2cccnc21
inactive: NCI-H23 lung 42.2% | NCI-H226 lung 60.9% | NCI-H322M lung 61% | HOP-62 NSCLC 38.2% | NCI-H460 lung 18.8% | HOP-92 NSCLC 55.5% | A549/ATCC NSCLC 25% | 786-0 renal 43.5%
active: NCI-H522 lung -33.6% | COLO 205 colon -8.68%

Cc1nc2sc(C(=O)Nc3cccc4ccccc34)c(N)c2cc1C(=O)c1ccccc1
active: NCI-H460 lung 7.31% | COLO 205 colon -2.82%
inactive: NCI-H23 lung 40.2% | NCI-H226 lung 68.3% | NCI-H322M lung 62.4% | HOP-62 NSCLC 42.5% | HOP-92 NSCLC 77.6% | NCI-H522 lung 15.5% | A549/ATCC NSCLC 23.5% | 786-0 renal 42.5%

C=CN(C(=O)N1CCN(c2cc3c(cc2F)c(=O)c(C(=O)O)cn3C2CC2)CC1)c1nc(-c2ccccc2)cs1
inactive: NCI-H23 lung 101% | NCI-H226 lung 98.1% | NCI-H322M lung 84.1% | HOP-62 NSCLC 98.4% | NCI-H460 lung 104% | HOP-92 NSCLC 90.6% | NCI-H522 lung 81.4% | A549/ATCC NSCLC 102% | 786-0 renal 90.1% | COLO 205 colon 98.5%

CC(=O)O[C@H]1CC[C@]2(C)[C@H]3CC=C4[C@@H]5CC(C)(C)CC[C@]5(C(=O)N5CCN(CCC#N)CC5)CC[C@@]4(C)[C@]3(C)CC[C@H]2C1(C)C
active: NCI-H460 lung -1.52%
inactive: NCI-H23 lung 45.3% | NCI-H226 lung 48.9% | NCI-H322M lung 53.3% | HOP-62 NSCLC 41.2% | HOP-92 NSCLC 56.7% | NCI-H522 lung 38.9% | A549/ATCC NSCLC 25.6% | 786-0 renal 47.4% | COLO 205 colon 21.1%

COC(=O)/C(CCC=C(C)C)=C1\[C@@H](OC(C)=O)C[C@@]2(C)[C@H]1C/C(=N/O)[C@H]1[C@@]3(C)CC/C(=N\O)[C@@H](C)[C@@H]3CC[C@@]12C
active: NCI-H522 lung -57.1%
inactive: NCI-H23 lung 99.5% | NCI-H226 lung 96.8% | NCI-H322M lung 109% | HOP-62 NSCLC 105% | NCI-H460 lung 105% | HOP-92 NSCLC 95.4% | A549/ATCC NSCLC 94% | 786-0 renal 96.3% | COLO 205 colon 106%

c1ccc2cc(Cn3cc(CSc4nc5ccccc5s4)nn3)ccc2c1
inactive: NCI-H23 lung 93.2% | NCI-H226 lung 83.8% | NCI-H322M lung 97.6% | HOP-62 NSCLC 85.7% | NCI-H460 lung 106% | HOP-92 NSCLC 98.7% | NCI-H522 lung 86.9% | A549/ATCC NSCLC 93.4% | 786-0 renal 101% | COLO 205 colon 102%

c1cc(OCCN2CCCCC2)ccc1CNc1ccc2nc(CCC3CCCCC3)[nH]c2c1
active: 786-0 renal -61% | COLO 205 colon -66%
inactive: NCI-H23 lung 73.8% | NCI-H226 lung 36.2% | NCI-H322M lung 74.6% | HOP-62 NSCLC 54.2% | NCI-H460 lung 33.6% | HOP-92 NSCLC 26.7% | NCI-H522 lung 50.4% | A549/ATCC NSCLC 42.3%

CCOC(=O)c1nnn(Cc2cc(=O)oc3ccc(O)cc23)c1C
inactive: NCI-H23 lung 101% | NCI-H226 lung 99.6% | NCI-H322M lung 105% | HOP-62 NSCLC 102% | NCI-H460 lung 99.3% | HOP-92 NSCLC 103% | NCI-H522 lung 97.1% | A549/ATCC NSCLC 98.6% | 786-0 renal 103% | COLO 205 colon 105%

COCCn1cc(-c2nc(-c3c[nH]c4ncccc34)cs2)c2ccccc21
inactive: NCI-H23 lung 40.7% | NCI-H226 lung 48.2% | NCI-H322M lung 43.4% | HOP-62 NSCLC 47.2% | NCI-H460 lung 22.6% | NCI-H522 lung 46.7% | A549/ATCC NSCLC 52.2% | 786-0 renal 77.9% | COLO 205 colon 24.8%
active: HOP-92 NSCLC 2.56%

CN(C)Cc1cc(C(C)(C)C)cc(Br)c1O
inactive: NCI-H23 lung 107% | NCI-H226 lung 101% | NCI-H322M lung 118% | HOP-62 NSCLC 110% | NCI-H460 lung 86.5% | HOP-92 NSCLC 87.5% | NCI-H522 lung 103% | A549/ATCC NSCLC 109% | 786-0 renal 101% | COLO 205 colon 102%

CSc1nc2ccc(C)cc2cc1/C=C1/C=C(c2ccccc2)NC1=O
active: 786-0 renal 2.66%
inactive: NCI-H23 lung 75.2% | NCI-H226 lung 69.4% | NCI-H322M lung 65.8% | HOP-62 NSCLC 72.8% | NCI-H460 lung 19.2% | HOP-92 NSCLC 36.4% | NCI-H522 lung 67.6% | A549/ATCC NSCLC 47.2% | COLO 205 colon 69.8%

O=[N+]([O-])c1c(O)c(Cl)cc(Cl)c1Cl
inactive: NCI-H23 lung 98.7% | NCI-H226 lung 94.4% | NCI-H322M lung 101% | HOP-62 NSCLC 97.9% | NCI-H460 lung 107% | HOP-92 NSCLC 83.3% | NCI-H522 lung 94.7% | A549/ATCC NSCLC 93.1% | 786-0 renal 99.6% | COLO 205 colon 116%

Cc1ccc(S(=O)(=O)OCC#CCOS(=O)(=O)c2ccc(C)cc2)cc1
active: HOP-62 NSCLC -12.9% | NCI-H522 lung -65.4%
inactive: NCI-H23 lung 59.3% | NCI-H226 lung 84.3% | NCI-H322M lung 93.9% | NCI-H460 lung 13.4% | HOP-92 NSCLC 40.2% | A549/ATCC NSCLC 17.1% | 786-0 renal 74.5% | COLO 205 colon 52.6%

C=C(C)[C@@H]1CC[C@]2(CO)CC[C@]3(C)[C@H](CC[C@@H]4[C@@](C)(CCCN)[C@H](C(=C)C)CC[C@]43C)[C@@H]12
inactive: NCI-H226 lung 13.1%
active: NCI-H23 lung -70.1% | NCI-H322M lung -53.9% | HOP-62 NSCLC -62.8% | NCI-H460 lung -93.8% | HOP-92 NSCLC -41% | NCI-H522 lung -48.6% | A549/ATCC NSCLC -68.8% | 786-0 renal -98.5% | COLO 205 colon -58%

Cc1cccc(NC(=O)Cn2cc(CN3CCN(c4ccnc5cc(Cl)ccc45)CC3)nn2)c1
inactive: NCI-H23 lung 89.4% | NCI-H226 lung 75.5% | NCI-H322M lung 93.1% | HOP-62 NSCLC 80.1% | NCI-H460 lung 94% | HOP-92 NSCLC 56.3% | NCI-H522 lung 80.3% | A549/ATCC NSCLC 94.1% | 786-0 renal 101% | COLO 205 colon 98.6%

CCN1C(=O)N(c2ccccc2)C2NC(=S)N(/N=C/C=C/c3ccccc3OC)C21 (stereo not given)
inactive: NCI-H23 lung 39.6% | NCI-H226 lung 49.9% | NCI-H322M lung 41.8% | HOP-62 NSCLC 35.1% | HOP-92 NSCLC 43.4% | A549/ATCC NSCLC 24.1% | 786-0 renal 26%
active: NCI-H460 lung 3.66% | NCI-H522 lung 9.88% | COLO 205 colon 6.54%

CCCCNC(=O)c1ccc2c(c1)nc(-c1ccccc1)n2C1CCCCC1
inactive: NCI-H23 lung 92.3% | NCI-H226 lung 109% | NCI-H322M lung 90.5% | HOP-62 NSCLC 77.3% | NCI-H460 lung 109% | HOP-92 NSCLC 105% | NCI-H522 lung 80.9% | A549/ATCC NSCLC 95.9% | 786-0 renal 92.7% | COLO 205 colon 88.9%

CN(C)CCCn1c2c(c3cnccc3c1=O)C(=O)c1ccccc1-2
inactive: A549/ATCC NSCLC 11.3%
active: NCI-H23 lung -10.7% | NCI-H226 lung -13.8% | NCI-H322M lung -7.53% | HOP-62 NSCLC -1.96% | NCI-H460 lung -27.2% | HOP-92 NSCLC -9.59% | NCI-H522 lung -28.2% | 786-0 renal -4.55% | COLO 205 colon -25%

CC1=Nc2cnc(Nc3ccc(N4CCCCC4)cc3)nc2Nc2ccccc21
inactive: NCI-H23 lung 67.1% | NCI-H226 lung 76.6% | NCI-H322M lung 75.7% | HOP-62 NSCLC 94.4% | NCI-H460 lung 86.8% | HOP-92 NSCLC 60.9% | NCI-H522 lung 40% | A549/ATCC NSCLC 79.8% | 786-0 renal 51.8% | COLO 205 colon 81.3%

COc1cc(/C=C/C(=O)N2CCN(C(=O)c3cc(OC)c(OC)c(OC)c3)CC2)ccc1OCCCOc1cc2c(cc1OC)C(=O)N1CCC[C@H]1C=N2
active: NCI-H23 lung -13.6% | NCI-H226 lung -8.72% | NCI-H322M lung -5.89% | HOP-62 NSCLC 9.35% | NCI-H460 lung 6.44% | HOP-92 NSCLC -37.1% | NCI-H522 lung -54.5% | COLO 205 colon -63.4%
inactive: A549/ATCC NSCLC 12.7% | 786-0 renal 11.7%

Fc1ccc2[nH]cc(-c3nc(-c4c[nH]c5c(Cl)nccc45)cs3)c2c1
inactive: NCI-H23 lung 60.4% | NCI-H226 lung 40% | NCI-H322M lung 76.7% | HOP-62 NSCLC 57.1% | HOP-92 NSCLC 36.4% | NCI-H522 lung 16.7% | A549/ATCC NSCLC 22.5% | COLO 205 colon 25.2%
active: NCI-H460 lung 4.9% | 786-0 renal -19.4%
